Test results published in PubChem BioAssay AID1159580 (chemical genetic matrix, 2015).
Out of some 5,500 compounds screened, about 2,000 (36%) were called active. Inconclusive results (about 18%) are left out. The list shows a part of the results. A number with no mark means an inactive call. Cut-off read from the data, not from the text of the source: active = normalized growth mostly below about 0.91 (no sharp cut-off); inconclusive = no clear call, values can overlap the other calls; inactive = mostly above about 0.92.

Experiment: chemical genetic growth profiling, strain panel (AID 1159580);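 note: tested at 20 µM; growth read once vehicle control cultures reached saturation at 30 °C; 1 = growth at the plate median or of vehicle wells; lower values mean less growth of the strain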
Details: S. cerevisiae deletion strains, growth OD
[1] = locus YHR030C, strain SLT2, hits give low values
[2] = locus YHR079C, strain IRE1, hits give low values
[3] = locus YJL095W, strain BCK1, hits give low values
[4] = locus YJR066W, strain TOR1, hits give low values
[5] = locus YLR113W, strain HOG1, hits give low values
[6] = locus YNL183C, strain NPR1, hits give low values
[7] = locus YOR231W, strain MKK1, hits give low values
[8] = locus YPL256C, strain CLN2, hits give low values

C=C1CC[C@H](O)C/C1=C/C=C1\CCCC2(C)C1CCC2C(C)CCCC(C)C (stereo partly drawn)
normalized growth [1]: 0.874
normalized growth [2]: 0.925
normalized growth [3]: 0.893
normalized growth [4]: 0.943
normalized growth [5]: 0.843 (active)
normalized growth [6]: 0.915
normalized growth [7]: 0.896
normalized growth [8]: 0.846

COc1cccc([C@]2(O)CCCC[C@H]2CN(C)C)c1
normalized growth (locus YAL021C, strain ccr4, hits give low values): 0.964
normalized growth (locus YAL026C, strain drs2, hits give low values): 0.968
normalized growth (locus YAL030W, strain snc1, hits give low values): 0.947
normalized growth (locus YBL061C, strain skt5, hits give low values): 0.968
normalized growth (locus YBR009C, strain hhf1, hits give low values): 0.965
normalized growth (locus YBR023C, strain chs3, hits give low values): 0.977
normalized growth (locus YBR171W, strain sec66, hits give low values): 0.962
normalized growth (locus YBR231C, strain swc5, hits give low values): 0.99
normalized growth (locus YBR279W, strain paf1, hits give low values): 0.975
normalized growth (locus YCL011C, strain gbp2, hits give low values): 0.972
normalized growth (locus YCL016C, strain dcc1, hits give low values): 0.973
normalized growth (locus YCL061C, strain MRC1, hits give low values): 0.987
normalized growth (locus YCL069W, strain vba3, hits give low values): 0.967
normalized growth (locus YCR088W, strain abp1, hits give low values): 0.973
normalized growth (locus YDL005C, strain med2, hits give low values): 0.965
normalized growth (locus YDL040C, strain nat1, hits give low values): 0.978
normalized growth (locus YDR001C, strain nth1, hits give low values): 0.963
normalized growth (locus YDR069C, strain doa4, hits give low values): 0.958
normalized growth (locus YDR137W, strain rgp1, hits give low values): 0.942
normalized growth (locus YDR159W, strain sac3, hits give low values): 0.932
normalized growth (locus YDR195W, strain ref2): 0.956
normalized growth (locus YDR297W, strain sur2, hits give low values): 0.966
normalized growth (locus YDR334W, strain swr1, hits give low values): 0.928
normalized growth (locus YDR335W, strain msn5, hits give low values): 0.958
normalized growth (locus YDR392W, strain spt3, hits give low values): 0.973
normalized growth (locus YEL003W, strain gim4, hits give low values): 0.971
normalized growth (locus YEL037C, strain rad23, hits give low values): 0.982
normalized growth (locus YEL061C, strain CIN8 (second series), hits give low values): 0.968
normalized growth (locus YER015W, strain faa2, hits give low values): 0.973
normalized growth (locus YER016W, strain bim1, hits give low values): 0.978
normalized growth (locus YER111C, strain swi4, hits give low values): 0.974
normalized growth (locus YER155C, strain BEM2 (second series), hits give low values): 0.97
normalized growth (locus YFR010W, strain ubp6, hits give low values): 0.955
normalized growth (locus YGL167C, strain pmr1, hits give low values): 0.967
normalized growth (locus YGL173C, strain kem1, hits give low values): 0.952
normalized growth (locus YGL227W, strain vid30, hits give low values): 0.963
normalized growth (locus YGL240W, strain doc1, hits give low values): 0.947
normalized growth (locus YGL253W, strain hxk2, hits give low values): 0.988
normalized growth (locus YHR013C, strain ard1, hits give low values): 0.937
normalized growth (locus YHR027C, strain rpn1, hits give low values): 0.959
normalized growth [1]: 0.969
normalized growth [2]: 0.963
normalized growth (locus YHR142W, strain chs7, hits give low values): 0.951
normalized growth (locus YJL092W, strain hpr5, hits give low values): 0.982
normalized growth (locus YJL095W, strain BCK1 (second series), hits give low values): 0.962
normalized growth [3]: 1.01
normalized growth (locus YJL115W, strain asf1, hits give low values): 0.956
normalized growth (locus YJL129C, strain trk1, hits give low values): 0.983
normalized growth (locus YJL154C, strain vps35, hits give low values): 0.959
normalized growth (locus YJL164C, strain tpk1, hits give low values): 0.981
normalized growth (locus YJL166W, strain qcr8, hits give low values): 0.968
normalized growth (locus YJL187C, strain SWE1, hits give low values): 0.973
normalized growth [4]: 0.935
normalized growth (locus YKL160W, strain elf1, hits give low values): 0.981
normalized growth (locus YKR026C, strain gcn3, hits give low values): 0.977
normalized growth (locus YKR091W, strain srl3, hits give low values): 0.98
normalized growth (locus YLL001W, strain dnm1, hits give low values): 0.981
normalized growth (locus YLL026W, hits give low values): 0.949
normalized growth (locus YLL041C, strain sdh2, hits give low values): 0.971
normalized growth (locus YLR027C, strain aat2, hits give low values): 0.944
normalized growth [5]: 0.981
normalized growth (locus YLR221C, strain rsa3, hits give low values): 0.971
normalized growth (locus YLR258W, strain gsy2, hits give low values): 0.971
normalized growth (locus YLR262C, strain YPT6 (second series), hits give low values): 0.962
normalized growth (locus YLR320W, strain mms22, hits give low values): 0.964
normalized growth (locus YLR342W, strain FKS1, hits give low values): 0.99
normalized growth (locus YLR357W, strain rsc2, hits give low values): 0.997
normalized growth (locus YLR370C, strain arc18, hits give low values): 0.974
normalized growth (locus YLR384C, strain iki3, hits give low values): 0.974
normalized growth (locus YML120C, strain ndi1, hits give low values): 0.979
normalized growth (locus YMR058W, strain fet3, hits give low values): 0.978
normalized growth (locus YMR125W, strain sto1, hits give low values): 0.963
normalized growth (locus YMR129W, hits give low values): 0.987
normalized growth (locus YMR205C, strain PFK2, hits give low values): 0.961
normalized growth (locus YMR231W, strain pep5, hits give low values): 0.967
normalized growth (locus YNL071W, strain lat1, hits give low values): 0.98
normalized growth [6]: 0.941
normalized growth (locus YNL209W, strain ssb2, hits give low values): 0.966
normalized growth (locus YNL248C, strain rpa49, hits give low values): 0.989
normalized growth (locus YNL322C, strain KRE1 (second series), hits give low values): 0.97
normalized growth (locus YNR049C, strain mso1, hits give low values): 0.969
normalized growth (locus YOR001W, strain rrp6, hits give low values): 0.968
normalized growth (locus YOR070C, strain gyp1, hits give low values): 0.978
normalized growth (locus YOR080W, strain dia2, hits give low values): 0.969
normalized growth (locus YOR083W, strain WHI5, hits give low values): 0.968
normalized growth (locus YOR106W, strain vam3, hits give low values): 0.969
normalized growth [7]: 0.96
normalized growth (locus YOR265W, strain rbl2, hits give low values): 0.978
normalized growth (locus YOR270C, strain vph1, hits give low values): 0.945
normalized growth (locus YOR290C, strain snf2, hits give low values): 0.966
normalized growth (locus YPL051W, strain arl3, hits give low values): 0.987
normalized growth (locus YPL078C, strain atp4, hits give low values): 0.968
normalized growth (locus YPL106C, strain sse1, hits give low values): 0.916
normalized growth (locus YPL240C, strain hsp82, hits give low values): 0.974
normalized growth [8]: 0.978
